Molecules are shown by their SMILES. “And” between values parts separate entries of the source, which are not always exact repeats. Identical values can stand only once. About 83,000 compounds went through this panel and 20% of them were active in at least one assay; those are over-represented in the sample as a whole.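 48-hour exposure, single concentration, 96-well plates; percent growth endpoint where 0 means no net growth. Active: below 10.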 A number with no mark means an inactive call. The source made the active and inactive calls.

The experiment has as its system MDA-MB-468 breast. As to the kind of experiment: NCI-60 one-dose screen, 48 h (100 = growth as untreated, 0 = no growth, -100 = all killed). To be noted: 10 µM unless noted.
In the case of `O=C(CCC(=O)c1nc2ncccc2[nH]1)NN1C(=O)CSC1c1ccc(Cl)cc1` (stereo not given), the growth was 112%.
As for `CC(=O)OC[Si](C)(C)c1ccccc1`, the figure is 95.3%; as for `Cc1ccc(NC(=O)c2[nH]c(SCCN(C)C)nc2-c2ccc(F)cc2)cc1Nc1ccc2ncn(C)c(=O)c2c1`, 92.1%.
With `C=CCn1c(SCC(=O)Nc2ccc(C(=O)/C=C/c3cc(OC)c(OC)c(OC)c3)cc2)nnc1-c1ccccc1` the figure was 82%.
For the compound `CC(C)=CC/C=C(/C)[C@H]1CC[C@]2(C)[C@@H]1CC[C@@H]1[C@@]3(C)CCC(=O)NC(C)(C)[C@@H]3CC[C@]12C`, the growth was -17.7% [100 µM] (active).
In the case of `CCCCCCCNc1nc(C=O)ncc1-c1ccc(C(F)(F)F)cc1`, the growth was 103%.
With `COc1cc(C2=C(c3cn(C)c4ccccc34)COC2=O)cc(OC)c1OC`, the growth was 16%.
With `NC(Cc1ccccc1)C(=O)NC(Cc1ccccc1)C(=O)O` (stereo not given) the figure was 102% and 92.8%; with `O=C1/C(=C/c2ccc(F)cc2)CN(C(=O)CCN2CCC(=NO)CC2)C/C1=C\c1ccc(F)cc1`, -41.6% (active).
With `COc1ccc2cc(/C=C3\N=C(c4cc(OC)c(OC)c(OC)c4)OC3=O)c(OC)nc2c1` the figure was 108%; with `COc1ccc(-c2nnc(SCC(=O)Nc3ccc(/C(C)=N\O)cc3)n2-c2ccccc2)cc1OC`, 78.5%.
With `CCCCCCCC/C=C\CCCCCCCCOc1ccccc1CC(=O)NCC[N+]1(C)CCCCC1` the figure was -9.98% (active).
Regarding `Nc1c(C(=O)c2ccccc2)sc2nc(-c3cccs3)ccc12`, the growth was 3.08% (active).
With `Cc1ccc(Cn2c(N3CCC(C(=O)NCc4cccs4)CC3)nc3ccccc32)cc1`, the growth was 95.3%.
For the compound `CC/C(=C\c1ccc(N(C)C)cc1)c1nc2ccccc2c(=O)[nH]1`, the growth is 91.4%.
With `CCN(CCO)CC(=O)c1cc(Cl)cc(Cl)c1Cl`, the growth was 110%.
As for `CN(C)c1ccc(/C=N/Nc2nnc3n2N=C(c2ccc(Cl)cc2)CS3)cc1`, the figure is 104%; as for `NNC(=O)/C(=C\c1ccc([N+](=O)[O-])cc1)CC(=O)c1ccc(Cl)c(Cl)c1`, 89.2%; as for `C=C[C@@H]1C[C@@H]2Cc3cc(Cl)ccc3N1O2`, 95.1%.
As for `COc1cc(F)c(F)c(Nc2ccc(I)cc2F)c1NS(=O)(=O)C1(C[C@H](O)CO)CC1`, the figure is 67.4%.
As for `COc1ccc(/C=C/c2nc3ccccc3nc2/C=C/c2ccc(OC)cc2)cc1`, the figure is 88.1%.
On to `CC(C)Sc1nc(Nc2ccc(S(N)(=O)=O)cc2)c(C#N)c(-c2ccc(F)cc2)n1`, for which the growth was 92.7%.
With `O=C1c2ccccc2C(=O)c2c(O)c(Cl)cc(O)c21` the figure was -15.7% (active); with `c1c2c(cc3c1OCO3)Cc1cc3c(cc1Cc1cc4c(cc1C2)OCO4)OCO3`, 106%.
As for `CS(=O)(=O)c1ccc(-n2nc(-c3ccc(Br)cc3)c3ccccc3c2=O)cc1`, the figure is 100%; as for `COc1cc(NC(=O)CCSc2nc3ccccc3c(=O)n2Cc2ccccc2)cc(OC)c1OC`, 93.3%; as for `CN1CCN(Cc2ccc(NC(=O)c3cncc(C#Cc4[nH]nc5ncncc45)c3)cc2C(F)(F)F)CC1`, 58%.
With `CCc1[nH]nc(-c2ccc(OC)cc2)c1-c1ccccc1OCCN(CC)CC` the figure was 87.8%.
As to `C=C(C)[C@@H]1CC[C@]2(C(=O)O)CC[C@]3(C)[C@H](CC[C@@H]4[C@@]5(C)C/C(=C/c6ccco6)C(=O)C(C)(C)[C@@H]5CC[C@]43C)[C@@H]12`, the growth was -27.1% [100 µM] (active).
As for `[2H]C1([2H])CCN(C(=O)C2CC2)c2cc(NS(=O)(=O)c3ccc(-c4cccc(C(N)=O)c4)cc3)ccc21`, the figure is -5.25% (active); as for `COc1ccc(Cl)cc1NC(N)=S`, 101%.
In the case of `CCOc1ccc2[nH]c(=S)sc2c1`, the growth was 107%.
With `CCCc1cccc(CCC)c1O` the figure was 118%; with `Cc1cc(N2CCCCC2)nc(N(CCNc2ccnc3cc(Cl)ccc23)Cc2ccccn2)n1`, 3.63% (active).
With `COc1ccc(C(=O)C2=CC(=O)C(=O)C2)cc1OC` the figure was 108%; with `COc1ccc(CN2C(=O)/C(=C/c3nc(CO)cs3)SC2=S)cc1`, 31.7%.
With `CCN(CC)CCCCCCNc1ccnc2cc(Cl)ccc12` the figure was 61.1%.
In the case of `O=C(COC(=O)[C@H](C[Se][Se]C[C@H](NC(=O)c1ccc(Br)cc1F)C(=O)OCC(=O)c1ccc(F)cc1)NC(=O)c1ccc(Br)cc1F)c1ccc(F)cc1`, the growth is -79.5% (active).
With `Cc1cc(C(C)(C)C)ccc1S` the figure was 104%.
Consider `Nc1ccn(C2CC(N)C(CO)O2)c(=O)n1` (stereo not given), for which the growth was 101%.

Values taken from PubChem BioAssay (NCI).
